Screening results: PubChem, several laboratories
NCOA3 inh – inhibits human SRC3 coactivator; Q9Y6Q9; HEK293 GAL4-SRC3 luciferase reporter, luminescence; inhibition, % at 3.6 µM; 360,000 compounds, 0.17% hits;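 active = inhibition above a per-campaign cutoff, the mean of all compounds plus 3 SD, cut at about 60% in these data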;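 also: 0% = DMSO-treated cells and 100% = gossypol-treated cells at 36 µM; higher means less SRC3-driven luciferase light from the GAL4 reporter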
LRH-1 inv ag – inverse agonists of human LRH-1 (NR5A2) | 360,000 compounds, 0.13% hits | HEK293T StAR-luciferase reporter, LRH-1 transfected, 24 h | inhibition, % at 3.6 µM;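 active = inhibition above the mean inhibition of all tested compounds plus 3 SD, cut at about 73% in these data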;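 also: 0% = DMSO wells and 100% = reporter-only cells lacking LRH-1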
NCOA2 inhibitor – inhibits human steroid receptor coactivator 2 | 370,000 compounds, 0.17% hits | HEK293 GAL4-SRC2 luciferase reporter, luminescence | AID 651957 | Q15596 | inhibition, % at 9 µM;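 active = inhibition above the mean inhibition of all tested compounds plus 3 SD, set per campaign, cut at about 52% in these data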;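 also: 0% = DMSO treated cells and 100% = cells given Gossypol at 36 µM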
NCOA1 inh – inhibits human SRC1 coactivator | HEK293 GAL4-SRC1 luciferase reporter, luminescence | 360,000 compounds, 0.12% hits | Q15788 | inhibition, % at 3.6 µM | AID 588354;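 active = inhibition above the campaign mean plus 3 SD, with each screening campaign given its own cutoff, cut at about 60% in these data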;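 also: 0% = DMSO treated cells and 100% = gossypol at 36 µM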
Gli-Sufu block – antagonists of Gli-Sufu signaling; inhibition, % at 5 µM; AID 588413; Sufu-KO-LIGHT fibroblasts, Gli luciferase reporter luminescence; 340,000 compounds, 0.74% hits;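 active = inhibition above about 55%, limit read from the data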;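 also: 0% = DMSO-treated cells and 100% = wells with medium but no cells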
COUP-TFII inh – inhibitors of human COUP-TFII (NR2F2); HEK293T NGFI-A luciferase reporter, luminescence; inhibition, % at 8.6 µM; 370,000 compounds, 0.7% hits; AID 686940;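 active = inhibition above a per-plate cutoff, mean inhibition of test wells between control levels plus 3 SD, cut at about 38% in these data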;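 also: cells cotransfected with COUP-TFII expression vector driving the NGFI-A reporter; 0% = median of COUP-TF2 test wells and 100% = reporter-only cells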
VP16 Luc counter – inhibits VP16 reporter, flagging COUP-TFII antagonist hits; AID 687007; shares compounds with COUP-TFII inh; 2,500 compounds, 25% hits; HEK293 Gal4-VP16 luciferase reporter, luminescence; inhibition, % at 8.5 µM; in the data active = inhibition above about 13%
NR2F2 inh conf – COUP-TFII (NR2F2) inhibition, confirmation assay; shares compounds with COUP-TFII inh; HEK293 NGFI-A luciferase reporter, luminescence; inhibition, % at 8.5 µM; 2,500 compounds, 45% hits; AID 687008;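 active = mean inhibition over three repeats above a set limit taken from the earlier primary screen, cut at about 38% in these data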;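 also: 100% = cells given the luciferase reporter alone without the COUP-TF2 vector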
An asterisk follows results filed as active; nt = not tested or not shown. Sampled rows, rich in hits. Any-hit rate of the full collection: about 1.3%.

SMILES	NCOA3 inh	LRH-1 inv ag	NCOA2 inhibitor	NCOA1 inh	Gli-Sufu block	COUP-TFII inh	VP16 Luc counter	NR2F2 inh conf
CCCc1c(C(=O)N/N=C(\C)c2ccccc2O)nnn1-c1nonc1N	2.3	13.4	-6.0	-11.8	nt	3.5	nt	nt
CN(CC1CCCO1)S(=O)(=O)c1ccc(C(=O)Nc2ccc3c(c2)OCO3)cc1 (stereo unspecified)	-19.5	-0.4	-16.2	-6.9	-6.7	9.1	nt	nt
Cc1ccc(S(=O)(=O)N2CCCCC2)cc1NC(=O)c1ccc2c(=O)n3c(nc2c1)CCCCC3	nt	nt	8.5	nt	nt	43.2*	-2.8	14.4
Nc1ccc(-c2nc3c(Cl)cc(N)cc3[nH]2)cc1	38.3	17.4	53.3*	38.0	nt	47.8*	57.2*	35.6
Cc1ccc(C)c(NC(=O)CN(C)C(=O)CSCc2c(C)noc2C)c1	6.5	4.8	16.2	4.7	-3.6	13.5	nt	nt
O=C(Nc1ccc(S(=O)(=O)N2CCCC2)cc1)c1ccc(CN2CCc3ccccc3C2)cc1	52.7	59.6	9.8	31.8	51.5	76.7*	-0.3	70.9*
COc1ccc(-c2csc(NC(=O)COc3ccc(N(C)S(=O)(=O)c4ccc(C)cc4)cc3)n2)cc1	23.3	5.3	17.5	-13.1	49.5	40.3*	-13.8	24.7
CC(C)c1ccc(-n2c(-c3ccccc3)c[n+]3c2CCc2ccccc2-3)cc1	77.0*	81.3*	40.4	49.6	85.3*	89.5*	28.2*	86.8*
O=C(C1CCCN(S(=O)(=O)c2cccc3nsnc23)C1)N1CCc2ccccc2C1 (stereo unspecified)	-6.8	-15.1	32.0	-8.6	11.3	40.6*	-5.9	1.8
O=C(NNC1=Nc2ccccc2SC1)c1ccccc1F	7.7	-21.7	9.3	-29.4	-17.5	38.1*	-38.8	8.8
CCc1c(-c2ccccc2OC)ncn1Cc1cccc(-c2ccccc2)c1	nt	19.0	27.6	nt	nt	51.3*	5.6	16.5
C#Cc1ccc(CN2CCC(C(=O)Nc3ccc(Oc4ccccc4)nc3)CC2)cc1	23.1	13.2	16.8	6.9	19.3	48.6*	3.6	28.0
Fc1ccc(CN2CCN(c3ncc(Cc4ccccc4)cn3)CC2)c(Cl)c1	nt	nt	23.6	nt	nt	50.8*	6.3	46.6*
CN=C1S/C(=C/c2cc(C)n(-c3cc(C)ccc3OC)c2C)C(=O)N1C	nt	nt	nt	nt	nt	20.7	nt	nt
NC(Cc1ccc(Cl)cc1)c1csc(NC(=O)NCCc2ccccc2)n1 (stereo unspecified)	-13.0	-14.1	3.1	15.1	nt	-9.3	nt	nt
CC1=NN(c2ccccc2)C(=O)/C1=C/C=C/c1ccccc1	-6.6	-4.9	4.4	-1.0	-15.5	4.1	nt	nt
CCCCOC(=O)c1ccc(NC(=O)Nc2ccc(OC)c(OC)c2)cc1	9.0	-2.2	0.8	-17.0	8.2	0.9	nt	nt
CCN(CC(=O)NCc1ccc(Cl)cc1)C(=O)c1cc(OC)cc(OC)c1	2.8	-15.8	-7.2	-2.4	9.9	53.4*	-7.3	-2.0
Cc1cc(N2CCN(C(=O)OC(C)(C)C)C[C@H]2C)ccc1N1CCN(Cc2ccccc2)[C@@H](C)C1	nt	nt	7.0	nt	nt	25.4	nt	nt
COc1ccc(NC(=O)c2cc3c(s2)CCC(C)C3)cc1S(=O)(=O)N1CCOCC1 (stereo unspecified)	22.4	22.6	12.9	25.1	28.2	60.2*	-16.0	28.1
COc1ccc(C(=O)Nc2ccc(Cl)c(S(=O)(=O)N3CCOCC3)c2)cc1	20.0	20.9	20.4	31.4	-2.8	58.6*	-6.2	25.2
Nc1nc2ccccc2cc1C(=O)NCc1ccc(Cl)cc1Cl	nt	23.9	nt	nt	nt	nt	nt	nt
CCN(CC(=O)NCc1ccc(Cl)cc1)C(=O)Cc1ccc(OC)cc1	9.6	-4.6	-1.7	-11.6	-23.7	5.0	nt	nt
COc1ccc(C2SCC(=O)N2CCc2ccc(OC)c(OC)c2)cc1 (stereo unspecified)	27.1	26.2	18.8	10.9	6.3	43.3*	-2.7	18.9
O=C(Nc1ccc(Oc2cccnc2)cc1)C1CCN(Cc2cc(Cl)ccc2O)CC1	26.0	30.5	19.1	16.5	3.7	61.5*	7.9	48.2*
SMILES	NCOA3 inh	LRH-1 inv ag	NCOA2 inhibitor	NCOA1 inh	Gli-Sufu block	COUP-TFII inh	VP16 Luc counter	NR2F2 inh conf
CCOC(=O)C1CCN(C(=O)c2ccc(OCC(=O)Nc3cccc(C(F)(F)F)c3)c(OC)c2)CC1	12.5	32.6	37.3	24.6	38.4	65.7*	-5.5	59.0*
COc1cc(/C=C2\CC/C(=C\c3cc(OC)c(OC)c(OC)c3)C2=O)cc(OC)c1OC	24.9	-1.5	-7.2	-8.4	27.5	0.1	nt	nt
CC(=O)c1c(C)[nH]c(C(=O)COc2cc(C)ccc2C(C)C)c1C	23.2	45.6	44.1	24.2	-4.8	69.0*	7.7	66.2*
CCOCc1nc(N)nc(N)c1-c1cccc(Cl)c1	-11.9	23.0	-7.4	-13.2	nt	57.2*	-10.7	-4.2
COc1ccc(C(=O)OCCCN(C)C2CN(Cc3cn(Cc4cccc(F)c4)nn3)S(=O)(=O)C2)cc1OC (stereo unspecified)	nt	nt	-26.2	nt	nt	0.6	nt	nt
CCOC(=O)C1CCN(C(=O)C(C)N(c2ccc(Oc3ccccc3)cc2)S(C)(=O)=O)CC1 (stereo unspecified)	16.2	28.2	25.9	6.8	12.0	45.4*	-2.8	21.2
COC(=O)C1CN(Cc2ccccc2)CCS(=O)(=O)N1Cc1ccc(F)cc1 (stereo unspecified)	nt	nt	6.2	nt	nt	-11.6	nt	nt
COc1ccc(-n2c(-c3ccc(Cl)cc3)c[n+]3c2CCCCC3)cc1	12.2	10.3	24.2	2.4	nt	28.6	nt	nt
CCCC(=O)N1CCC[C@]2(CC[C@@H](CCC#N)O2)C1	nt	nt	-18.0	nt	nt	6.4	nt	nt
COC(=O)CSc1nc(N)c(C#N)c(-c2ccco2)c1C#N	0.1	3.3	-33.8	-12.4	7.3	1.1	nt	nt
COc1ccc(CC(=O)Nc2cc(S(=O)(=O)N3CCCCC3)ccc2C)cc1OC	24.1	36.4	22.5	5.4	45.3	60.4*	-0.2	47.6*
Cc1[nH]c(C(=O)N/N=C/c2ccc(C(=O)O)cc2)c(C)c1C(=O)N/N=C/c1ccc(C(=O)O)cc1	4.0	17.8	-17.5	-6.1	-4.8	-0.8	nt	nt
CN(CC(=O)Nc1cccc(F)c1)C(=O)c1cccc(S(=O)(=O)N2CCN(c3ccc(F)cc3)CC2)c1	15.2	-17.2	28.2	5.2	14.0	42.2*	4.5	13.5
O=C(CCNC(=O)C1CCN(S(=O)(=O)c2ccc(F)cc2)CC1)NCc1ccc(F)cc1	13.1	-3.0	-11.4	-0.2	-21.1	9.1	nt	nt
CN(C)S(=O)(=O)N1CCc2ccc(NC(=O)c3ccc(C(F)(F)F)cc3)cc2C1	-16.6	14.4	-25.2	6.7	-16.6	56.0*	-47.2	28.9
Clc1ccc(-c2c[n+](Cc3ccc(Br)cc3)c3n2CCCCC3)cc1	24.3	13.9	-36.2	17.1	49.6	8.3	nt	nt
NCCCCCc1nnc(SCc2ccccc2Cl)o1	17.9	17.4	58.7*	-4.8	21.3	55.5*	41.8*	30.9
